Reference: PubChem BioAssay (NCI)
This is part of a sample that, as a whole, favours compounds with a hit. Of some 79,000 tested, about 15% had one in any assay. Active and inactive are the calls of the source. Cut-off read from the data, not from the text of the source: active = growth inhibition above about 70%; inactive = the rest.

Assays:
[1] = NCI Yeast Anticancer Drug Screen. Data for the rad52 strain (AID 147);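 note: 0% = growth of vehicle-treated control cultures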; conditions: S. cerevisiae rad52 mutant growth inhibition, active compounds read high
How it was run: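 Measured: yeast growth inhibition. System: strain with a defined DNA damage repair alteration. Reference: vehicle-treated control cultures.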

[2] = NCI Yeast Anticancer Drug Screen. Data for the wt1 strain (AID 149);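 note: 0% = growth of vehicle-treated wt1 cultures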; conditions: S. cerevisiae wt1 strain (SPY 50644) growth inhibition, active compounds read high
How it was run: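 Measured: growth of wt1 yeast under compound versus vehicle treatment, reported as inhibition.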

[3] = NCI Yeast Anticancer Drug Screen. Data for the rad50EPP+ strain (AID 151);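 note: 0% = growth of vehicle-treated control cultures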; conditions: S. cerevisiae rad50 mutant strain, active compounds read high
How it was run: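 One strain with a rad50 alteration (rad50EPP+) was compound-treated, its growth then compared to that of vehicle controls.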

[4] = NCI Yeast Anticancer Drug Screen. Data for the mgt1 strain (AID 153); conditions: S. cerevisiae mgt1 mutant growth inhibition, active compounds read high
How it was run: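 After exposure of the mgt1 yeast mutant to compound, growth was measured and reported as inhibition compared with vehicle controls.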

[5] = NCI Yeast Anticancer Drug Screen. Data for the rad50 strain (AID 155);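 note: 0% = growth of vehicle-only cultures of the same strain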; conditions: S. cerevisiae rad50 strain growth inhibition, active compounds read high
How it was run: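 Growth of the mutant yeast was measured after compound exposure and referenced to vehicle-treated cultures.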

[6] = NCI Yeast Anticancer Drug Screen. Data for the mec2-1 strain (AID 157); conditions: S. cerevisiae mec2-1 strain, active compounds read high
How it was run: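 Test agents were screened against the mec2-1 yeast strain, with defined DNA repair or cell cycle alteration. Growth was scored as inhibition against vehicle-only controls.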

[7] = NCI Yeast Anticancer Drug Screen. Data for the rad14 strain (AID 159);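 note: 0% = growth of vehicle-treated control cultures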; conditions: S. cerevisiae rad14 strain growth inhibition, active compounds read high
How it was run: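 Here, inhibition of yeast growth was measured after compound exposure, using a strain with a genetic defect in DNA damage repair and vehicle-treated cultures as the reference.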

[8] = NCI Yeast Anticancer Drug Screen. Data for the sgs1 mgt1 strain (AID 161);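 note: 0% = growth of cultures given vehicle only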; conditions: S. cerevisiae sgs1 mgt1 strain, active compounds read high
How it was run: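 Inhibition of yeast growth, normalised to vehicle-treated controls, is reported for a strain bearing genetic alterations in DNA damage repair.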

[9] = NCI Yeast Anticancer Drug Screen. Data for the CLN2oe strain (AID 163);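 note: 0% = growth of vehicle-only control cultures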; conditions: S. cerevisiae CLN2oe strain, active compounds read high
How it was run: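 Here, growth inhibition in a cell-cycle-altered yeast strain after compound exposure was quantified against vehicle control growth.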

[10] = NCI Yeast Anticancer Drug Screen. Data for the cln2 rad14 strain (AID 165);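 note: 0% = growth equal to vehicle treated cultures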; conditions: S. cerevisiae cln2 rad14 strain, active compounds read high
How it was run: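 Growth of compound-exposed yeast (cln2 rad14 genotype) measured and expressed as inhibition relative to vehicle.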

[11] = NCI Yeast Anticancer Drug Screen. Data for the bub3 strain (AID 167); conditions: S. cerevisiae bub3 mutant strain, active compounds read high
How it was run: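 Whole-cell yeast assay. The mutant strain was incubated with compounds, and growth inhibition was determined by comparison with vehicle-treated cells.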

[12] = NCI Yeast Anticancer Drug Screen. Data for the wt2 strain (AID 169);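 note: 0% = growth of vehicle-treated yeast cultures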; conditions: S. cerevisiae wt2 strain growth inhibition, active compounds read high
How it was run: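 Genetically defined yeast strains from a DNA-repair/cell-cycle panel were used. Compound-exposed yeast growth was measured, and the inhibition was calculated relative to vehicle treatment.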

[13] = NCI Yeast Anticancer Drug Screen. Data for the mlh1 strain (AID 171);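 note: 0% = growth of vehicle-treated control cultures of the same strain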; conditions: S. cerevisiae mlh1 strain growth inhibition, active compounds read high
How it was run: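 Here the genetically defined yeast mutant is grown with each compound, and the extent to which its growth falls below that of vehicle-exposed cells is reported.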

[14] = NCI Yeast Anticancer Drug Screen. Data for the sgs1 strain (AID 173);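 note: 0% = growth of vehicle-only control cultures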; conditions: S. cerevisiae sgs1 mutant, active compounds read high
How it was run: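 Relative growth inhibition, referenced to vehicle, was determined in a yeast strain with a defined alteration affecting DNA damage repair or cell cycle control after compound exposure.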

[15] = NCI Yeast Anticancer Drug Screen. Data for the mlh1 rad18 strain (AID 175); conditions: S. cerevisiae mlh1 rad18 strain growth inhibition, active compounds read high
How it was run: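 In this whole-cell yeast screen, a strain with altered DNA damage repair is challenged with compound, and its growth is measured against matched vehicle-treated controls.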

[16] = NCI Yeast Anticancer Drug Screen. Data for the rad18 strain (AID 177); conditions: S. cerevisiae rad18 mutant growth inhibition, active compounds read high
How it was run: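 Screen uses a yeast strain with a defined lesion in DNA damage repair; compound effect is read as loss of growth compared to untreated vehicle cultures.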

[17] = at 5.0 µM (retest, dose inferred, filed as 0.5)
[18] = at 50.0 µM (retest, dose inferred, filed as 5.0)

Measured: growth inhibition

O=C(O)c1ccc2cc(Cl)c3ccccc3c2c1
active: [5]; [18] 93% | [5]; at 50.0 µM 94.9% | [6]; [18] 89% | [6]; at 50.0 µM 94% | [8]; [18] 93% | [8]; at 50.0 µM 93.9% | [10]; [18] 92% | [10]; at 50.0 µM 92.8% | [11]; [18] 86% | [11]; at 50.0 µM 91.4% | [15]; [18] 93% | [15]; at 50.0 µM 94.8%
inactive: [1]; at 1.2 µM 1% | [1]; at 3.7 µM 9% | [1]; at 11.0 µM 28% | [1]; at 33.0 µM 55% | [1]; at 100.0 µM 67% | [2]; at 1.2 µM -4% | [2]; at 3.7 µM 3% | [2]; at 11.0 µM 11% | [2]; at 33.0 µM 30% | [2]; at 100.0 µM 43% | [3]; at 1.2 µM 3% | [3]; at 3.7 µM 9% | [3]; at 11.0 µM 17% | [3]; at 33.0 µM 24% | [3]; at 100.0 µM 21% | [4]; at 1.2 µM -1% | [4]; at 3.7 µM -4% | [4]; at 11.0 µM 15% | [4]; at 33.0 µM 41% | [4]; at 100.0 µM 60% | [5]; at 1.2 µM 2% | [5]; at 3.7 µM 12% | [5]; [17] 23% | [5]; at 11.0 µM 31% | [5]; at 33.0 µM 52% | [5]; at 100.0 µM 67% | [6]; at 1.2 µM -5% | [6]; at 3.7 µM 7% | [6]; [17] 1% | [6]; at 11.0 µM 25% | [6]; at 33.0 µM 44% | [6]; at 100.0 µM 54% | [7]; at 1.2 µM 0% | [7]; at 3.7 µM 7% | [7]; at 11.0 µM 20% | [7]; at 33.0 µM 42% | [7]; at 100.0 µM 58% | [8]; [17] 35% | [9]; at 1.2 µM -10% | [9]; at 3.7 µM -13% | [9]; at 11.0 µM 23% | [9]; at 33.0 µM 41% | [9]; at 100.0 µM 57% | [10]; [17] 30% | [11]; at 1.2 µM -4% | [11]; at 3.7 µM 1% | [11]; [17] 17% | [11]; at 11.0 µM 17% | [11]; at 33.0 µM 31% | [11]; at 100.0 µM 30% | [12]; at 1.2 µM -3% | [12]; at 3.7 µM 0% | [12]; at 11.0 µM 15% | [12]; at 33.0 µM 42% | [12]; at 100.0 µM 56% | [13]; at 1.2 µM 0% | [13]; at 3.7 µM 4% | [13]; at 11.0 µM 26% | [13]; at 33.0 µM 49% | [13]; at 100.0 µM 66% | [14]; at 1.2 µM 0% | [14]; at 3.7 µM 8% | [14]; at 11.0 µM 29% | [14]; at 33.0 µM 53% | [14]; at 100.0 µM 68% | [15]; [17] 58% | [16]; at 1.2 µM 2% | [16]; at 3.7 µM 3% | [16]; at 11.0 µM 19% | [16]; at 33.0 µM 39% | [16]; at 100.0 µM 55%

CC(C)(CN1CCCCC1)C(=O)/C=C/c1c(Cl)cccc1Cl
inactive: [1]; at 1.2 µM 12% | [1]; at 3.7 µM 35% | [1]; at 11.0 µM 68% | [2]; at 1.2 µM 10% | [2]; at 3.7 µM 15% | [2]; at 11.0 µM 32% | [3]; at 1.2 µM -2% | [3]; at 3.7 µM 0% | [3]; at 11.0 µM 22% | [3]; at 33.0 µM 50% | [3]; at 100.0 µM 47% | [4]; at 1.2 µM 10% | [4]; at 3.7 µM 37% | [5]; at 1.2 µM 11% | [5]; at 3.7 µM 29% | [5]; [17] 2% | [5]; at 11.0 µM 67% | [6]; at 1.2 µM 16% | [6]; at 3.7 µM 20% | [6]; [17] 14% | [6]; at 11.0 µM 51% | [7]; at 1.2 µM 44% | [7]; at 3.7 µM 54% | [8]; [17] 21% | [9]; at 1.2 µM 30% | [9]; at 3.7 µM 54% | [10]; [17] 55% | [11]; at 1.2 µM 27% | [11]; at 3.7 µM 49% | [11]; [17] 9%
active: [1]; at 33.0 µM 98% | [1]; at 100.0 µM 98% | [2]; at 33.0 µM 93% | [2]; at 100.0 µM 97% | [4]; at 11.0 µM 81% | [4]; at 33.0 µM 98% | [4]; at 100.0 µM 99% | [5]; at 33.0 µM 97% | [5]; [18] 99% | [5]; at 50.0 µM 75.8% | [5]; at 100.0 µM 97% | [6]; at 33.0 µM 94% | [6]; [18] 97% | [6]; at 50.0 µM 83.9% | [6]; at 100.0 µM 97% | [7]; at 11.0 µM 92% | [7]; at 33.0 µM 99% | [7]; at 100.0 µM 99% | [8]; [18] 98% | [8]; at 50.0 µM 86.9% | [9]; at 11.0 µM 79% | [9]; at 33.0 µM 93% | [9]; at 100.0 µM 98% | [10]; [18] 99% | [10]; at 50.0 µM 86.4% | [11]; at 11.0 µM 91% | [11]; at 33.0 µM 98% | [11]; [18] 99% | [11]; at 50.0 µM 88.8% | [11]; at 100.0 µM 98%
